Screens: PubChem BioAssay, several laboratories
In the library only some 1.8% were active in any assay of this set; here they are far more common.
NPR1 activator: GC-A (human) enzyme activation | HEK293 GC-A cells, cGMP TR-FRET, EC30 ANP; 0% at EC30 ANP, 100% saturating ANP | activation, % at 10 µM | 370,000 tested, 0.14% active; in the data active = activation above about 40%
Exocytosis inh: lytic granule exocytosis inhibition; AID 651702; inhibition, % at 10 µM; 360,000 tested, 0.66% active; TALL-104 LAMP-1 surface exposure, flow cytometry; cells stimulated with thapsigargin and PMA;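 active = inhibition above about 55%, limit read from the data; inconclusive = no clear call, values can overlap the other calls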
NPR2 activator: GC-B (human) receptor activation; P20594; HEK293-GC-B cells, CNP EC30, cGMP TR-FRET; 0% at EC30 CNP, 100% saturating CNP; activation, % at 10 µM; 370,000 tested, 0.11% active;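 active = activation at 10 µM reaching about 35% in either raw or pattern-adjusted values, limit read from the data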
Target sequence (P20594 whole entry, looked up): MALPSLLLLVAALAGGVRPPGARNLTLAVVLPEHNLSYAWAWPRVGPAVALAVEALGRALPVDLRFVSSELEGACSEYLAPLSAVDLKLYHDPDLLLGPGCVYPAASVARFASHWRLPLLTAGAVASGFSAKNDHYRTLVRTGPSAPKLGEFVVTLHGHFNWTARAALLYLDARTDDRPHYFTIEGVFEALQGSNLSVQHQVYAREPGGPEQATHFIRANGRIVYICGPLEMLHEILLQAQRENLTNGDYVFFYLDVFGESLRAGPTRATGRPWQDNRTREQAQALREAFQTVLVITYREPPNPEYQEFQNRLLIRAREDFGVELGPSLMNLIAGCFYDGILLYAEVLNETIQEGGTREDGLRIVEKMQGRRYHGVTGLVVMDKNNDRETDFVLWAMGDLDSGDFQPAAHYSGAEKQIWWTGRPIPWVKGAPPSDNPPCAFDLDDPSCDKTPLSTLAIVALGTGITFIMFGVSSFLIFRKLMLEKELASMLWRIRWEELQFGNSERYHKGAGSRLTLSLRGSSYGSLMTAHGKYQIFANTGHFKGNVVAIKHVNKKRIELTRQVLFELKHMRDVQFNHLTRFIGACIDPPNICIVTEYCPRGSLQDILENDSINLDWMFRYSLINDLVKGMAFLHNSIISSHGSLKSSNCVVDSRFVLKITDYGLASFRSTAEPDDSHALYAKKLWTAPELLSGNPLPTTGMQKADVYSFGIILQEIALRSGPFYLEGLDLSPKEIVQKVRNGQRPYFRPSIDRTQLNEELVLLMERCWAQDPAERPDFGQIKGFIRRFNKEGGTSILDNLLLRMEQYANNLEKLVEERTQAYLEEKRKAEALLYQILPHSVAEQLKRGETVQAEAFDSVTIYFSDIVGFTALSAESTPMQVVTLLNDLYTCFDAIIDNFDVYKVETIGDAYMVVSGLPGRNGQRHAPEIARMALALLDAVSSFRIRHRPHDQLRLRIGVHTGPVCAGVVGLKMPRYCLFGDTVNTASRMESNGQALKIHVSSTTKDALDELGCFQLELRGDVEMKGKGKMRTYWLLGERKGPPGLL
Myeloid diff MLP: promotes myeloid progenitor differentiation; ER-HoxA9 myeloid progenitors, lysozyme-GFP differentiation, flow cytometry; calls only at 10 µM; 360,000 tested, 1% active;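 active = normalized GFP-positive differentiation at or above the plate's own cutoff, the solvent-only control mean plus 3 SD; inconclusive = no clear call, values can overlap the other calls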;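 also: cells exposed to compound for four days before flow analysis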
Active calls of the source: *; i = inactive; ? = inconclusive; . = no result shown; + = active, no number.

SMILES | NPR1 activator | Exocytosis inh | NPR2 activator | Myeloid diff MLP
N#Cc1cc2ccccc2nc1SCC(=O)Nc1ccccc1N1CCOCC1 | -26 | -4 | -15 | i
COc1ccc(-c2cc(C#N)nc(Cl)n2)cc1 | 78* | 9 | 20 | i
Cc1ccc(S(=O)(=O)ON2C(=O)c3ccccc3C2=O)c(C)c1 | 41* | 39 | 46* | i
COc1ccccc1N1CCN(C(=O)c2ccc3ncsc3c2)CC1 | 0 | -6 | -1 | +
O=C(Nc1nc(-c2ccc(Cl)s2)cs1)c1ccncc1 | . | -8 | . | i
COCCn1c(-c2ccc(NC(C)=O)cc2)nc2c1c(=O)[nH]c(=O)n2CC(C)C | 0 | -10 | 0 | i
COc1ccc(Oc2c(-c3ccc(O)cc3O)n[nH]c2C)cc1 | 44* | 0 | 1 | i
O=C(/C=C/c1cccc([N+](=O)[O-])c1)N1CCN(c2ccccc2F)CC1 | 2 | 0 | -3 | i
Cc1cc(C)n(-c2ccn(Cc3ccc(Cl)cc3Cl)c(=O)n2)n1 | -2 | 2 | -5 | +
O=C(NC1(C(F)(F)F)NC(=O)N(Cc2ccccc2)C1=O)c1cccnc1 (centres undefined) | -3 | -3 | 2 | i
Cc1c(S(=O)(=O)c2ccccn2)c(N)n(Cc2ccccc2)c1C | -2 | -1 | -1 | i
COc1cc(OC)nc(Nc2nc(C(N)Cc3ccc(F)cc3)cs2)n1 (centres undefined) | -25 | 14 | -15 | i
N#C/C(=C\c1ccccn1)c1ccccn1 | 5 | 13 | 6 | +
O=[N+]([O-])/C=C\c1ccc(N2CCCC2)c(F)c1 | . | 75* | . | .
Cc1c(Cl)cccc1NC(=S)NCCc1ccc(F)cc1 | 2 | 84* | 1 | i
CCNCCC(CCC(C)C)c1ccc2c(c1)OCO2 (centres undefined) | -29 | 4 | -29 | i
CCN(CC)c1ccc(C=NNC(=O)Cc2cc(=O)[nH][nH]2)c(O)c1 | -1 | . | 6 | .
Cc1c[nH]c2cccc(-c3ccc(Cl)cc3Cl)c12 | -3 | . | -8 | .
CCCCNC(=O)C(C)N(CCN(C)C)C(=O)CCCN1C(=O)NC(c2ccc([N+](=O)[O-])cc2)C(C(=O)OCc2ccccc2)=C1C (centres undefined) | . | 36 | . | +
O=c1c2c3c(sc2ncn1/N=C/c1ccc([N+](=O)[O-])o1)CCCC3 | 2 | 83* | -4 | ?
Nc1[nH]c(C(=O)c2ccccc2)c(-c2cccc3ccccc23)c1C(=O)c1ccc(Br)cc1 | -4 | . | -1 | .
COc1ccc(N=C2S/C(=C\c3ccc(N4CCOCC4)o3)C(=O)N2CCc2c[nH]c3ccccc23)cc1 | . | 82* | . | ?
COc1ccc(Br)cc1C(=O)Nc1ccccc1N1CCCC1 | 0 | 3 | -6 | i
CS(=O)(=O)N1CCc2cc(C(=O)N3CCN(c4ccccc4F)CC3)ccc21 | 3 | -2 | 4 | +
COC(=O)c1c(C)[nH]c(C(=O)CC#N)c1C | -4 | 3 | 0 | +
SMILES | NPR1 activator | Exocytosis inh | NPR2 activator | Myeloid diff MLP
COc1ccc(-c2nc(NC(=O)CSc3nnc4ccccn34)ns2)cc1 | 1 | . | 45* | .
Cc1c(S(=O)(=O)c2ccccn2)c(N)n(Cc2ccccc2Cl)c1C | -1 | 14 | -1 | +
COC(=O)[C@]12C[C@H](CC(=O)N3CCOCC3)C(=O)N(Cc3ccc(Cl)cc3Cl)C1=C[C@H](C1CCCC1)O[C@@H]2C | -20 | . | -21 | .
CCCCCCCCSC1=CC(=O)C(OC)=C(OC)C1=O | 45* | 114* | 8 | .
c1ccc(OCCN2CCNCC2)cc1 | 2 | -3 | -2 | i
CS(=O)(=O)c1sc2nc(-c3cccs3)cc(-c3ccccc3)c2c1N | -1 | 3 | -14 | +
COc1ccc(S(=O)(=O)N2CCCCC2c2cc(C(=O)Nc3ccc(OC)cc3C)no2)cc1 (centres undefined) | 3 | -2 | 1 | i
FC(F)(F)c1cc(Cl)c2nc(-c3ccco3)c(Cc3ccccc3C(F)(F)F)n2c1 | 7 | -7 | 0 | i
O=C1C=CC(=O)N1CCCCCCN1C(=O)C=CC1=O | 29 | . | 36* | .
COc1ccc(Br)cc1CN(C)CC(=O)NCc1ccc(F)cc1 | -13 | 37 | 2 | +
Cc1cc2c(NCCc3ccccc3)ncnc2s1 | -6 | -1 | -7 | +
CSC(SC)=C(C#N)C(=O)c1ccccc1 | 4 | 56* | 1 | i
C[C@H](c1ccccc1)N1C[C@@H](COCc2ccccc2)Oc2cc(N3CCC[C@H]3CO)ccc2S1(=O)=O | 4 | -4 | -2 | i
CN1CCN(C(=O)c2cccc3c(-c4ccc(F)c(F)c4)coc23)CC1 | . | 4 | . | i
C#CCNC(=O)c1csc([C@@H]2O[C@H](CO)[C@@H](O)[C@H]2O)n1 | 1 | -11 | -5 | i
COc1ccc(OC)c(C2=Nn3c(nnc3-c3ccncc3)SC2)c1 | 17 | 64* | 17 | i
CN(C)S(=O)(=O)c1cccc(NC(=O)c2ccc(S(=O)(=O)N3CCCCC3)cc2)c1 | 2 | -3 | -2 | i
CCCN1C(=O)/C(=C/c2ccc(C)o2)SC1=Nc1ccc(OC)cc1 | -3 | 80* | -2 | i
COc1ccc(C(=O)OCCN2CCCCC2)cc1 | 2 | -5 | 2 | i
COc1cccc(NC(=O)NC2CCCCN(Cc3ccc(C)cc3)C2=O)c1 (centres undefined) | 2 | . | -2 | .
COc1ccc([C@H]2[C@H](C(=O)OC(C)(C)C)N3N=Cc4ccccc4C3C23C(=O)c2ccccc2C3=O)c(OC)c1 (some centres undefined) | 1 | 0 | 0 | i
Clc1ccc(OCCSc2ncccn2)c(Br)c1 | 49* | -3 | 0 | i
O=C1c2ccccc2C(=O)N1OS(=O)(=O)c1ccc(F)cc1 | 42* | 1 | 31 | i
COc1ccc2c(c1)c(C)cc[n+]2Cc1ccccc1 | 7 | 17 | 3 | +
CC[C@]12c3[nH]c4ccccc4c3CCN1C(=O)C(CC(=O)NCCCn1ccnc1)C[C@@H]2C(=O)N1CCN(C(=O)C2CC2)CC1 (some centres undefined) | 4 | -2 | 2 | +
SMILES | NPR1 activator | Exocytosis inh | NPR2 activator | Myeloid diff MLP
O=C1NCCN/C1=C\C(=O)c1ccc(Cl)cc1 | 41* | -11 | -2 | i
Cc1cc(Br)c2nc(-c3cccc(Br)c3)c(Cc3cccc(Cl)c3)n2c1 | -2 | . | -2 | .
CCCc1ccc(S(=O)(=O)N/N=C(/C)c2ccc3c(c2)OCO3)cc1 | -2 | 0 | 0 | i
CC(=O)c1ccc2cccc3c2c1N=CN3C | -4 | 1 | -6 | +
CCOC(=O)C1(CCOc2ccccc2)CCN(Cc2cccc3c2OCO3)CC1 | -7 | 16 | -2 | i
CC1(C(=O)NS(=O)(=O)c2ccccc2Cl)CCN1C(=O)C/C=C/c1ccccc1 (centres undefined) | 2 | 2 | -1 | i
O=C(NCc1ccccn1)C1CCN(C(=O)c2cc3sccc3n2Cc2ccc(F)cc2)CC1 | -3 | 0 | -5 | +
